# Data published in PubChem BioAssay.
# Active and inactive are the calls of the source. Unless noted, the rule behind the calls is not given here.
# Tests used:
# [1] = system: Wnt5a (protein binding on small-molecule microarray); experiment: small molecules binding Wnt5a protein – biophysical, small-molecule microarray, 635/667 nm fluorescence, primary screen (AID 1142); settings: 635 nm fluorescence, higher = more signal;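 note: fluorescence read at 667 nm with signal to noise per printed feature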
# [2] = ATP-based viability of Huh7 replicon cells – cell-based, CellTiter-Glo luminescence, basal, 48 h, cytotoxicity control for HCV replication inhibitor project, primary screen (AID 1143); settings: higher = more signal, called active from +8 up or from −8 down;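 note: Huh7 hepatoma cells carrying a hepatitis C replication reporter with no stimulus; test concentration not given here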
# [3] = Pseudomonas biofilm growth suppression – PAO1 strain, BacTiter-Glo luminescence, LB-PBS, primary screen (AID 1144); settings: P. aeruginosa PAO1 biofilm, 12 h, higher = more signal
# [4] = basal CRE-LacZ reporter activity in PC12 – cell-based, unstimulated, primary screen (AID 1145); settings: no forskolin, luminescence, 4.5 h, higher = more signal, called active from +8 up or from −8 down
# [5] = forskolin-driven CRE-LacZ activity in PC12 – cell-based, CRE-LacZ reporter, forskolin-stimulated, primary screen (AID 1146); settings: luminescence, 4.5 h, higher = more signal, called active from +8 up or from −8 down;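 note: PC12 cells with 6xCRE LacZ reporter stimulated by forskolin 10 µM; beta-galactosidase reporter signal reflecting CREB driven transcription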
# [6] = molecular target: Streptavidin (Streptomyces avidinii) (UniProt P22629); experiment: compounds binding control protein streptavidin – biophysical, small-molecule microarray, 635/667 nm fluorescence, artefact control for SMM compound annotation, primary screen (AID 1147); settings: higher = more signal;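 note: signal reflects streptavidin binding to arrayed compounds as a control protein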
# [7] = probe aInhba binding on compound microarray – biochemical, small-molecule microarray, 635/667 nm fluorescence, primary screen (AID 1148); settings: higher = more signal;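 note: score merges 667nm spot fluorescence with signal-to-noise for antibody binding to printed compounds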
# [8] = molecular target: Torsin-1A (Homo sapiens) (UniProt O14656); experiment: TOR1A wild-type binding on microarray – cell lysate, small-molecule microarray, lysate, 635/667 nm, primary screen (AID 1149); settings: COS7 hTOR1A-WT lysate, 635 nm fluorescence, higher = more signal
# [9] = molecular target: Torsin-1A (Homo sapiens) (UniProt O14656); experiment: torsin A mutant lysate binding on microarrays – cell lysate, small-molecule microarray, COS7 lysate, 635/667 nm fluorescence, primary screen (AID 1150); settings: COS7 hTOR1A mutant lysate, 635 nm fluorescence, higher = more signal;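 note: score pools 667 nm emission and signal to noise measuring lysate protein binding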
# [10] = system: Sonic hedgehog protein (Shh); experiment: Sonic hedgehog microarray binding compounds – biochemical, small-molecule microarray, 635/667 nm fluorescence, primary screen (AID 1151); settings: 635 nm fluorescence, higher = more signal;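 note: Shh protein binding to compounds spotted on small-molecule microarray slides; score combines spot fluorescence intensity with signal-to-noise across triplicate slides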
# [11] = optical density shifts of acrAB sulA E. coli – strain DRC41, OD650, 48 h, E. coli filamentation inducer project, primary screen (AID 1152); settings: higher = more signal, called active from +8 up or from −8 down;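 note: E. coli MC1000 strain DRC41 lacking acrAB efflux pump and sulA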
# [12] = probe aLefty1 binding on compound microarray – biochemical, small-molecule microarray, 635/667 nm fluorescence, primary screen (AID 1153); settings: higher = more signal;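 note: score merges spot fluorescence with signal-to-noise ratio from the scanned slide images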
# [13] = plasmodial surface anion channel blockers, osmotic lysis – cell-based, P. falciparum Indochina, OD700, 1 h, primary screen (AID 1154); settings: P. falciparum Indochina infected RBC osmotic lysis, higher = more signal, called active from +8 up or from −8 down
# [14] = plasmodial surface anion channel blockers, osmotic lysis – cell-based, P. falciparum Indochina, OD700, 2 h, primary screen (AID 1155);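 note: lysis reports solute entry through the parasite surface anion channel PSAC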; settings: P. falciparum Indochina infected erythrocytes, higher = more signal, called active from +8 up or from −8 down
# [15] = changes in parasitized red cell lysis, either direction – P. falciparum Indochina, OD700, 3 h, PSAC antagonist project, primary screen (AID 1156); settings: P. falciparum-infected erythrocytes, osmotic lysis, higher = more signal, called active from +8 up or from −8 down
# [16] = plasmodial surface anion channel blockers, osmotic lysis – cell-based, P. falciparum Indochina, OD700, 18 h, primary screen (AID 1157); settings: P. falciparum Indochina infected erythrocytes, osmotic lysis OD700, 18 h; higher = more signal, called active from +8 up or from −8 down
# [17] = S6 kinase pathway phospho-S6 level changes – cell-based, A549, cytoblot, luminescence, serum-stimulated, primary screen (AID 1158); settings: 5 h, higher = more signal;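 note: serum-stimulated A549 lung adenocarcinoma cells; signal is phosphorylated S6 detected by cytoblot immunostaining with HRP secondary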
# [18] = molecular target: NADPH oxidase 2 (Homo sapiens) (UniProt P04839); experiment: compounds shifting NOX2 Amplex Red fluorescence – cell-based, HEK293-NOX2, PMA-stimulated, NOX inhibitor project, primary screen (AID 1159); settings: 45 min, higher = more signal, called active from +8 up or from −8 down; note: test concentration not given here
# [19] = molecular target: NADPH oxidase 4 (Homo sapiens) (UniProt Q9NPH5); experiment: compounds shifting NOX4 Amplex Red fluorescence – cell-based, HEK293-NOX4, tetracycline-induced, NOX inhibitor project, primary screen (AID 1160); settings: HEK293-NOX4, Amplex Red H2O2 fluorescence, 45 min; higher = more signal, called active from +8 up or from −8 down
# [20] = molecular target: NADPH oxidase 5 (Homo sapiens) (UniProt Q96PH1); experiment: compounds shifting NOX5 Amplex Red fluorescence – cell-based, HEK293-NOX5, NOX inhibitor project, primary screen (AID 1161); settings: HEK293-NOX5, ionomycin, 45 min, higher = more signal
# Sequence of NADPH oxidase 5 (Homo sapiens) (Q96PH1 whole entry, looked up): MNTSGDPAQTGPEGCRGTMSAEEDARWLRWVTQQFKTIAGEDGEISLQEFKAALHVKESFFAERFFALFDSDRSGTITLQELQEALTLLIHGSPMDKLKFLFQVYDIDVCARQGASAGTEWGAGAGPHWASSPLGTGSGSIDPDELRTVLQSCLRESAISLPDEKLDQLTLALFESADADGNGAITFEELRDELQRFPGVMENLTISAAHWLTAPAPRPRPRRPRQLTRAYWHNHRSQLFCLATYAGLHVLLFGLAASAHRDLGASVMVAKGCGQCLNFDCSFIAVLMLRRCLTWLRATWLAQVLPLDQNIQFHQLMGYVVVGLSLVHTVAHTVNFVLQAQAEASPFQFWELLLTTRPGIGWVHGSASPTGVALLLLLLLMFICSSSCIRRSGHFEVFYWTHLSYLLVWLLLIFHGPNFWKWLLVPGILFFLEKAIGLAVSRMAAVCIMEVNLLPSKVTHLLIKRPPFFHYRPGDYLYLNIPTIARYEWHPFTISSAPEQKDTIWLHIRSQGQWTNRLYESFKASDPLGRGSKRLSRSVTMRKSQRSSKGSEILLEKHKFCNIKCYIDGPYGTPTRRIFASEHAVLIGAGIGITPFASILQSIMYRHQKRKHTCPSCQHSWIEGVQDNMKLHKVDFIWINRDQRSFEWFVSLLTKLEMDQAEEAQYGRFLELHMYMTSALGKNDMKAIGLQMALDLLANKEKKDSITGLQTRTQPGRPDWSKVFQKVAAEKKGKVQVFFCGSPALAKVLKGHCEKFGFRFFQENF
# Sequence of NADPH oxidase 2 (Homo sapiens) (P04839 whole entry, looked up): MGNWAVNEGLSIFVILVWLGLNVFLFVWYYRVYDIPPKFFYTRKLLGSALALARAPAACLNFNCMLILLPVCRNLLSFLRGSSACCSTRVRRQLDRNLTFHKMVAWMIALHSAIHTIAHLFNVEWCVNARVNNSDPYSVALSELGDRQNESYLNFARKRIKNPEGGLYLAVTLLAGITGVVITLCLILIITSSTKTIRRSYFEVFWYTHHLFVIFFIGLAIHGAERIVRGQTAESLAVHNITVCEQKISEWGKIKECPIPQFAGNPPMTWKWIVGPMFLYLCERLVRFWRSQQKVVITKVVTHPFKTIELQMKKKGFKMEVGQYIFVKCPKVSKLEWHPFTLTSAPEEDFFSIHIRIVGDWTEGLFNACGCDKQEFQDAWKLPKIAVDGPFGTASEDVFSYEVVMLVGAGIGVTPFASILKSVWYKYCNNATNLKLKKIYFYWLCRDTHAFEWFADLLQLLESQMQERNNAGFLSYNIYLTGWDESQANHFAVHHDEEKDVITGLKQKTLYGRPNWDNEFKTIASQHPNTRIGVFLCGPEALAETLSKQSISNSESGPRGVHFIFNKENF
# Sequence of Torsin-1A (Homo sapiens) (O14656 whole entry, looked up): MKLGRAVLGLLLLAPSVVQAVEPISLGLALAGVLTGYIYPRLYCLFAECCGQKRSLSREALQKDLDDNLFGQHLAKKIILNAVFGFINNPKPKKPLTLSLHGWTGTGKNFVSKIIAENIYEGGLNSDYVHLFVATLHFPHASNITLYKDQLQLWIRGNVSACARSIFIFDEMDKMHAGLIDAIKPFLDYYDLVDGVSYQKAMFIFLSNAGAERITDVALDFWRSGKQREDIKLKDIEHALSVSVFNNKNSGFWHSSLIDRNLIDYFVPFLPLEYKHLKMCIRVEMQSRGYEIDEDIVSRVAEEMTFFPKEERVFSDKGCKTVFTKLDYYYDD
# Sequence of Streptavidin (Streptomyces avidinii) (P22629 whole entry, looked up): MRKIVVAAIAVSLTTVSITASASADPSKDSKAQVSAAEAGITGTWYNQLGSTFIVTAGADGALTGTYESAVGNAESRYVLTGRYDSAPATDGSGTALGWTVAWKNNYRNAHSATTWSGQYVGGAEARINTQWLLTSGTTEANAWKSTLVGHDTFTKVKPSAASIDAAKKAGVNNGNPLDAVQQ
# Sequence of NADPH oxidase 4 (Homo sapiens) (Q9NPH5 whole entry, looked up): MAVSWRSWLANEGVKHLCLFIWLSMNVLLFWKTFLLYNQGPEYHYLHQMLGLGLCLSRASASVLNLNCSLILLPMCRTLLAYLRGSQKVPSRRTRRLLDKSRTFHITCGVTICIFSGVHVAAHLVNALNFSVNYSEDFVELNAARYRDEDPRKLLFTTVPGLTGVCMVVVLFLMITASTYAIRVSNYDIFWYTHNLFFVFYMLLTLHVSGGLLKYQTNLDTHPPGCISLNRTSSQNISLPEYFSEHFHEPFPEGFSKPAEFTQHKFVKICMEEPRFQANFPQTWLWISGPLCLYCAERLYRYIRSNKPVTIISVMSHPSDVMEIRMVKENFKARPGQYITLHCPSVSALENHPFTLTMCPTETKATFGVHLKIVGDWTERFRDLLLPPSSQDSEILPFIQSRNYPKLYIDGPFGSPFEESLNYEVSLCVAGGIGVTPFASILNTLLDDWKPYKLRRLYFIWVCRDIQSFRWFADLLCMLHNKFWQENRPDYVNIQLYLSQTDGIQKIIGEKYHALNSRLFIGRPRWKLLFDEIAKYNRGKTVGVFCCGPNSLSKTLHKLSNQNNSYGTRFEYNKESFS
SMILES,composite z-score [1],z-score [2],z-score [3],z-score [4],z-score [5],composite z-score [6],composite z-score [7],composite z-score [8],composite z-score [9],composite z-score [10],z-score [11],composite z-score [12],z-score [13],z-score [14],z-score [15],z-score [16],z-score [17],z-score [18],z-score [19],z-score [20]
CCN1C(=O)[C@H]2[C@H]3[C@H](O)[C@H](O)CC(=NO[C@@H](C)c4cc(-c5c(C)cc(C)cc5C)no4)[C@@H]3CC[C@H]2C1=O,0.266,-1.74 (inactive),0.847 (inactive),2.08 (inactive),0.205 (inactive),0.203,0.0756,1.22,1.33,1.15,0.663 (inactive),-0.103,2.34 (inactive),0.496 (inactive),0.504 (inactive),0.588 (inactive),-0.428,0.204 (inactive),0.175 (inactive),0.211
CON=C[C@@H](OC)[C@H](C)C=CCC(=O)OC,-0.115,-0.569 (inactive),0.157 (inactive),0.257 (inactive),0.034 (inactive),-0.0172,-0.0762,0.752,-0.0215,0.183,-2.24 (inactive),-0.316,0.0283 (inactive),0.325 (inactive),-0.779 (inactive),0.22 (inactive),0.279,0.592 (inactive),0.358 (inactive),-0.945
COc1ccc(COC(=O)NN=C2C[C@@H](O)[C@@H](O)[C@@H]3[C@@H]4C(=O)N(C(C)(C)C)C(=O)[C@@H]4CC[C@@H]23)cc1,0.211,0.22 (inactive),0.224 (inactive),0.973 (inactive),0.384 (inactive),0.244,0.0086,0.385,1.47,0.612,0.244 (inactive),-0.328,0.339 (inactive),-0.039 (inactive),-0.609 (inactive),-0.0118 (inactive),1.14,-0.384 (inactive),0.808 (inactive),0.315
CC(CCN1CCCCc2nc(C)c(C)cc21)=NO[C@H](C)c1cn([C@@H]2COC[C@H]2O)nn1,0.229,-0.216 (inactive),0.184 (inactive),-0.482 (inactive),-0.445 (inactive),1.12,-0.0701,2.71,2.5,2.01,0.431 (inactive),-0.0088,0.682 (inactive),0.406 (inactive),0.116 (inactive),0.342 (inactive),-0.363,-0.526 (inactive),0.167 (inactive),-0.376
CCN(CC)CC(O)CN1CCCCc2nc(C)c(C)cc21 (stereo not given),0.0321,-1.1 (inactive),-1.67 (inactive),-0.161 (inactive),-0.71 (inactive),0.551,-0.183,0.57,0.029,0.261,0.219 (inactive),-0.0544,-0.446 (inactive),-1.31 (inactive),0.273 (inactive),-1.55 (inactive),1.43,0.776 (inactive),-0.622 (inactive),0.419
O=C1[C@H]2[C@H]3[C@H](O)[C@H](O)CC(=NO[C@@H]4O[C@H](CO)[C@@H](O)[C@H](O)[C@H]4O)[C@@H]3CC[C@H]2C(=O)N1C[C@@H]1CCCO1,0.185,-2.92 (inactive),-0.131 (inactive),0.885 (inactive),0.0432 (inactive),0.0066,-0.128,0.339,-0.0388,0.89,-1.2 (inactive),-0.0462,0.377 (inactive),-0.963 (inactive),0.389 (inactive),-2.39 (inactive),0.054,-2.04 (inactive),-0.772 (inactive),-0.711
O=C1[C@H]2CCn3c(=O)n(Cc4cc5c(cc4Cl)OCO5)c(=O)n3[C@H]2[C@H](O)[C@@H]2O[C@H]12,-0.509,-0.926 (inactive),0.529 (inactive),-0.925 (inactive),-0.0963 (inactive),-0.0064,-0.215,-0.22,-0.343,0.853,0.709 (inactive),-0.196,0.439 (inactive),-0.511 (inactive),-0.277 (inactive),-0.212 (inactive),0.489,-0.664 (inactive),0.135 (inactive),0.336
C=CC[C@@H]1C=C[C@H](ON=C[C@@H](NS(=O)(=O)c2ccc(C)cc2)[C@H](C)C=CCC(=O)OC)[C@@H](CO)O1,-0.116,0.182 (inactive),1.33 (inactive),0.848 (inactive),0.983 (inactive),-0.407,0.138,0.359,0.634,0.416,0.171 (inactive),-0.191,1.16 (inactive),0.278 (inactive),0.0436 (inactive),0.343 (inactive),-0.738,-0.0272 (inactive),0.118 (inactive),-0.286
CO[C@@H]1COC(=O)[C@H](CCSC)NC(=O)CC=C[C@@H](C)COC(=O)[C@@H]2CCCN2C(=O)CC=C[C@H]1C,0.186,-0.501 (inactive),0.277 (inactive),0.0652 (inactive),-1.38 (inactive),-0.234,-0.024,1.24,0.785,0.876,-0.785 (inactive),0.224,0.911 (inactive),0.727 (inactive),0.537 (inactive),0.354 (inactive),-0.235,-2.15 (inactive),-0.045 (inactive),0.887
